Experimental data published in PubChem BioAssay (Tox21).
Inconclusive results are not listed. The source made the active and inactive calls. Unless noted, calls follow the shape of the full dose curve.

How the values were obtained:
[1] = Nuclear factor erythroid 2-related factor 2/antioxidant responsive element (Nrf2/ARE) small molecule agonists: qHTS cell viability counter screen in human keratinocytes (AID 1919968; active = well fitted curve in the direction sought with a large enough effect in the repeat runs; an effect the other way counts as inactive or inconclusive; also: nearly all actives have a fitted effect of over 55% in size)
How it was run: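 KeratinoSens HaCaT cells, 1,500/well, preincubated 5 h, then exposed to compounds in DMSO for 23 h at 37 C/5% CO2. Viability read as CellTiter-Fluor fluorescence after 1 h, in the same wells as the ARE-luciferase read.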

[2] = Nuclear factor erythroid 2-related factor 2/antioxidant responsive element (Nrf2/ARE) small molecule agonists: luciferase reporter gene qHTS assay in human keratinocytes (AID 1919969); also: nearly all actives have a fitted effect of over 35% in size; also: potency is read from the fitted curve at half-maximal effect
[3] = molecular target: Gonadotropin-releasing hormone receptor (Homo sapiens) (UniProt P30968); assay: Human gonadotropin-releasing hormone receptor (GnRHR) small molecule agonists, calcium flux assay in GnRHR-HEK293 cells (AID 1920063); also: nearly all actives have a fitted effect of over 35% in size
Gonadotropin-releasing hormone receptor (Homo sapiens), sequence (P30968 whole entry, looked up): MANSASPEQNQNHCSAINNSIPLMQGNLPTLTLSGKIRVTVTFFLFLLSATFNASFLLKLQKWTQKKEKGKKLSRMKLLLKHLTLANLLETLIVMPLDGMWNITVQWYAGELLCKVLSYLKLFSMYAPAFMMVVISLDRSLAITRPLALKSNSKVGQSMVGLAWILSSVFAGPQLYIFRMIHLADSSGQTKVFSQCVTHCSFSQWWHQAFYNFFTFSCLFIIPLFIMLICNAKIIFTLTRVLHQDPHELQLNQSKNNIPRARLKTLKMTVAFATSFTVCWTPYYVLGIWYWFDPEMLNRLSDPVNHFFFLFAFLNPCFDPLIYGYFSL
How it was run: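 HEK293 cells stably expressing human GnRHR were dye-loaded for 1 h at 37 C. Compound was added in agonist mode and fluorescence (Ex/Em 480/540) recorded kinetically for 3 min. Fifteen concentrations, triplicates.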

[4] = molecular target: KiSS-1 receptor (Homo sapiens) (UniProt Q969F8); assay: Human kisspeptin (KISS1R) small molecule agonists, calcium flux assay in KISS1R-HEK293 cells (AID 1920064; active = well fitted curve in the direction sought with a large enough effect in the repeat runs; an effect the other way counts as inactive or inconclusive)
KiSS-1 receptor (Homo sapiens), sequence (Q969F8 whole entry, looked up): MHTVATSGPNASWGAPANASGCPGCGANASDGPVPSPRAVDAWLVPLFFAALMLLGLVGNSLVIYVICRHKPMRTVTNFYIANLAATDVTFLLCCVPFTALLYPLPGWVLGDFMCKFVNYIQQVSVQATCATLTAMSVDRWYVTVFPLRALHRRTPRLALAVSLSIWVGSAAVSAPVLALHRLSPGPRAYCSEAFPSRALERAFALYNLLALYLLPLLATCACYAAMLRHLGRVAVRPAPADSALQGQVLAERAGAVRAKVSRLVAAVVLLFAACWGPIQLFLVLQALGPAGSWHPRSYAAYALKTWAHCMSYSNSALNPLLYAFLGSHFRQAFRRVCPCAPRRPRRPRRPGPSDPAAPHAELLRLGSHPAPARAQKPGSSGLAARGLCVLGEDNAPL
How it was run: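 HEK293 cells stably expressing human KISS1R were loaded with calcium dye for 1 h at 37 C, then given compound; fluorescence (Ex/Em 480/540) was read kinetically for 3 min. Fifteen concentrations, triplicate.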

[5] = G protein-coupled receptor (GPCR) small molecule agonists, calcium flux assay: HEK293 wild type cell line counter screen (AID 1920065)
How it was run: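 Wild-type HEK293 cells plated 18 h, loaded with calcium dye 1 h at 37 C, then compounds added in agonist mode (ATP as positive control). Kinetic fluorescence Ex/Em 480/540 recorded 3 min at 1 sec intervals; 15 concentrations, triplicate.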

[6] = p53 small molecule agonists, cell-based qHTS assay with human liver microsomes (AID 1963577)
How it was run: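 Fluorescence of the beta-lactamase reporter in p53RE-bla cells, detected with LiveBLAzer substrate (2 h, room temperature, dark), served as the read-out after 16 h compound exposure at 37 C with human liver microsomes and NADPH, each 0.5 mg/mL final.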

[7] = p53 small molecule agonists, cell-based qHTS assay with rat liver microsomes (AID 1963578)
How it was run: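 Cells carrying a p53 response element–beta-lactamase reporter were plated and rested 5 h, then dosed with compound in DMSO plus rat liver microsomes and NADPH, each at 0.5 mg/mL final. After 16 h at 37 C, LiveBLAzer substrate was added for 2 h.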

[8] = p53 small molecule agonists, cell-based qHTS assay with human liver microsomes: qHTS cell viability counter screen (AID 1963579); also: nearly all actives have a fitted effect of over 45% in size
How it was run: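 Cytotoxicity counter screen: p53RE-bla, 4,000 cells/well; 5 h settle, 37 C/5% CO2; cpd + HLM 0.5 mg/mL + NADPH 0.5 mg/mL (final); 16 h, 37 C; CellTiter-Glo, 30 min RT, luminescence.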

[9] = p53 small molecule agonists, cell-based qHTS assay with rat liver microsomes: qHTS cell viability counter screen (AID 1963580); also: nearly all actives have a fitted effect of over 45% in size
How it was run: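 In HCT-116 cells carrying a p53 response element-bla reporter, compounds were metabolically activated in situ by rat liver microsomes with NADPH over 16 h. Cell ATP content then served as the cytotoxicity measure.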

[10] = p53 small molecule agonists, cell-based qHTS assay: qHTS cell viability counter screen (AID 1963581); also: nearly all actives have a fitted effect of over 45% in size
How it was run: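 p53RE-bla HCT-116 cells, compounds added 5 h after plating and incubated 16 h at 37 C. Cytotoxicity measured in the same wells as intracellular ATP by CellTiter-Glo luminescence after 30 min at room temperature.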

[11] = p53 small molecule agonists, cell-based qHTS assay (AID 1963582; active = well fitted activation curve with a large enough effect in the signal ratio in the repeat runs, not every such curve was filed as active; the % refers to the signal ratio)
How it was run: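 p53RE-bla reporter cells, compounds added in DMSO after 5 h plating, incubated 16 h at 37 C. Beta-lactamase read via 2 h room-temperature LiveBLAzer B/G FRET substrate, fluorescence intensity.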

[12] = molecular target: 5-hydroxytryptamine receptor 2A (Homo sapiens) (UniProt P28223); assay: 5-hydroxytryptamine receptor 2A (HTR2A) small molecule antagonists, cell-based qHTS assay (AID 1963586); also: nearly all actives have a fitted effect of over 45% in size; also: potency is read from the fitted curve at half-maximal effect
5-hydroxytryptamine receptor 2A (Homo sapiens), sequence (P28223 whole entry, looked up): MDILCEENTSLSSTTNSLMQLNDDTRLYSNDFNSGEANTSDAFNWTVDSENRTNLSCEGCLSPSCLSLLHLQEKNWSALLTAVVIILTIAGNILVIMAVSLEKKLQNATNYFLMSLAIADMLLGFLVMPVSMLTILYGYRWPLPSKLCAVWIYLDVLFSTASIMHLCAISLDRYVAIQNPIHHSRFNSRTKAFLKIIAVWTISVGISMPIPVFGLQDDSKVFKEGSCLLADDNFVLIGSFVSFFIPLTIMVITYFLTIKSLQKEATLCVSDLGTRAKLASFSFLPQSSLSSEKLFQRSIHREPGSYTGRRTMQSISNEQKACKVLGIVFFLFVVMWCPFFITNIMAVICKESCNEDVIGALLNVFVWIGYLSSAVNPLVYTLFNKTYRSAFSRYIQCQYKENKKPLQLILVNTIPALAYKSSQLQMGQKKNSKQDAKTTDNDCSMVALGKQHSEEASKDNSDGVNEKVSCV
How it was run: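 Antagonist-mode intracellular calcium assay: DOI (4 nM) added after 5 min compound pre-incubation at room temperature to dye-loaded HTR2A-CHO cells. Fluorescence followed for 3 min, sampled every second.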

[13] = molecular target: 5-hydroxytryptamine receptor 2A (Homo sapiens) (UniProt P28223); assay: 5-hydroxytryptamine receptor 2A (HTR2A) small molecule agonists, cell-based qHTS assay (AID 1963587); also: nearly all actives have a fitted effect of over 30% in size; also: potency is read from the fitted curve at half-maximal effect
How it was run: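 HTR2A-CHO cells, plated 18 h at 37 C/5% CO2, dye-loaded 1 h at 37 C; compounds in DMSO added by pin tool (agonist mode). Intracellular calcium flux read as kinetic fluorescence on FDSS over 2 min at 1 s intervals.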

[14] = molecular target: Muscarinic acetylcholine receptor M1 (Homo sapiens) (UniProt P11229); assay: Cholinergic receptor muscarinic 1 (CHRM1) small molecule antagonists, cell-based qHTS assay (AID 1963588); also: nearly all actives have a fitted effect of over 40% in size; also: potency is read from the fitted curve at half-maximal effect
Muscarinic acetylcholine receptor M1 (Homo sapiens), sequence (P11229 whole entry, looked up): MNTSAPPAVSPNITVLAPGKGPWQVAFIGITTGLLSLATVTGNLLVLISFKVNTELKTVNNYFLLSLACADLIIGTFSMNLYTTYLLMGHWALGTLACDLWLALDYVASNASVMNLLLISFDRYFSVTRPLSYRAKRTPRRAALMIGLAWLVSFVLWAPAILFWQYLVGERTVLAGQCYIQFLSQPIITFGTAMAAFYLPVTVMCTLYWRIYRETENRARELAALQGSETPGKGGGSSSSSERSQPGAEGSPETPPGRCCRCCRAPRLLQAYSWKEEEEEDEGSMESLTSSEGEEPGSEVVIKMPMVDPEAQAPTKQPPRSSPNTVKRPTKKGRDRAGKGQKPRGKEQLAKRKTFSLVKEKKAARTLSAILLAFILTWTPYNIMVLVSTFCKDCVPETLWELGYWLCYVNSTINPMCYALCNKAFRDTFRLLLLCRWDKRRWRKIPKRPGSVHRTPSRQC
How it was run: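 CHRM1-CHO calcium-flux assay, antagonist mode. Cells were seeded 18 h, dye-loaded 1 h at 37 C and given compound for 5 min at RT, then acetylcholine was added at 50nM. FDSS fluorescence was read 3 min; 15 concentrations, three runs.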

[15] = molecular target: Muscarinic acetylcholine receptor M1 (Homo sapiens) (UniProt P11229); assay: Cholinergic receptor muscarinic 1 (CHRM1) small molecule agonists, cell-based qHTS assay (AID 1963589); also: nearly all actives have a fitted effect of over 35% in size
How it was run: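 CHO cells stably expressing human CHRM1 were loaded with calcium dye for 1 h at 37 C, then compound was added in agonist mode. Intracellular calcium fluorescence was followed kinetically at 1 s intervals. Fifteen concentrations were tested in three independent runs.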

[16] = molecular target: Beta-2 adrenergic receptor (Homo sapiens) (UniProt P07550); assay: Adrenergic beta2 receptor (ADRB2) small molecule antagonists, cell-based qHTS assay (AID 1963592); also: series mostly up to about 92 µM; nearly all actives have a fitted effect of over 50% in size
Beta-2 adrenergic receptor (Homo sapiens), sequence (P07550 whole entry, looked up): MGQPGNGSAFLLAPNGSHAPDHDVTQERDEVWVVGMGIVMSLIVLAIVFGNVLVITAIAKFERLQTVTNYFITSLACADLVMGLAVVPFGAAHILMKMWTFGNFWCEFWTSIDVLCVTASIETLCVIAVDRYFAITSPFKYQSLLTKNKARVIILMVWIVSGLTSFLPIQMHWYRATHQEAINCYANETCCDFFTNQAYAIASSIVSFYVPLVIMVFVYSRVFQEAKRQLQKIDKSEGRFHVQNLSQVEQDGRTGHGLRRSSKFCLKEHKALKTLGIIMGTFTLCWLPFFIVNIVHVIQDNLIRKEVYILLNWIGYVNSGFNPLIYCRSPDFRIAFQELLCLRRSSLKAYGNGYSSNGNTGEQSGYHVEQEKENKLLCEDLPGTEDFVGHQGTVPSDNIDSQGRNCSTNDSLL
How it was run: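 Cells (CHO, stable ADRB2 overexpression) incubated 18-20hr at 37C; compounds added from DMSO; agonist mix (1nM isoproterenol, 100uM IBMX, 25uM Ro-20-1724) added; 0.5hr RT; d2-cAMP and anti-cAMP-cryptate added; 1hr RT; 665/615 nm read.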

[17] = molecular target: D(2) dopamine receptor (Homo sapiens) (UniProt P14416); assay: Dopamine D2 receptor (DRD2) small molecule antagonists, cell-based qHTS assay (AID 1963595; active = well fitted inhibition curve with a large enough effect in the signal ratio in the repeat runs, with a control signal flat; the % refers to the signal ratio; also: potency is read from the fitted curve at half-maximal effect)
D(2) dopamine receptor (Homo sapiens), sequence (P14416 whole entry, looked up): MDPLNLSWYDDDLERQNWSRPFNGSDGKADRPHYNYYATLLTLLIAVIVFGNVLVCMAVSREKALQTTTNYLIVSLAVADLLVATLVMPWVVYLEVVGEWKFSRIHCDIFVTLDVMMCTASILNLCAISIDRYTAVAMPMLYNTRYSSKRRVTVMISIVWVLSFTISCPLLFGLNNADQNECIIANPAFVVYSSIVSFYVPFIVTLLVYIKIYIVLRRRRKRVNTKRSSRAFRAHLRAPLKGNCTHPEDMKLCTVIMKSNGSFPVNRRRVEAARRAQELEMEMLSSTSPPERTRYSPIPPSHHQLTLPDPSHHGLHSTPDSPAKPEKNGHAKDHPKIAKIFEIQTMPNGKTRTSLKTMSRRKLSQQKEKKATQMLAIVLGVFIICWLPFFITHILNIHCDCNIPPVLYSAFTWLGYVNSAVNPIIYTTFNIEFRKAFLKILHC
How it was run: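 Stable D2 receptor HEK293 line, 24 h after seeding. Compound preincubated 10 min, then quinpirole (12 nM) with forskolin analogue NKH477 (200 nM), 30 min, room temperature. Detection by time-resolved FRET of cAMP.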

[18] = cAMP Responsive Elements (CRE) small molecule agonists, cell-based qHTS assay (AID 1963590)
How it was run: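 CRE-bla HEK 293T cells, 2,000/well in DMEM with 10% dialyzed FBS and 25 mM HEPES, pre-incubated 18 h at 37 C, then exposed to compound 3 h at 37 C. Beta-lactamase reporter read with LiveBLAzer B/G FRET substrate after 2 h at room temperature.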

[19] = cAMP Responsive Elements (CRE) small molecule antagonists, cell-based qHTS assay (AID 1963591; active = well fitted inhibition curve with a large enough effect in the signal ratio in the repeat runs, not every such curve was filed as active; the % refers to the signal ratio)
How it was run: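 CRE-bla HEK293T cells plated 18 h, then given compound plus NKH477 at 0.25 uM final for 3 h at 37C. Beta-lactamase reporter read with LiveBLAzer B/G FRET substrate after 2 h at room temperature.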

[20] = molecular target: D(2) dopamine receptor (Homo sapiens) (UniProt P14416); assay: Dopamine D2 receptor (DRD2) small molecule agonists, cell-based qHTS assay (AID 1963594); also: nearly all actives have a fitted effect of over 35% in size
How it was run: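 HEK293 cells stably expressing DRD2 were cultured 24 h at 37 C, then given Ro20-1724 (0.1 mM final) and compounds for 10 min at room temperature. NKH477 (200nM) was then added for 30 min. cAMP was read by HTRF.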

Measured: Potency

C[C@]12CC[C@H]3[C@@H](CCC4=CC(=O)CC[C@@]43C)[C@@H]1CC[C@@H]2C(=O)O
not listed: [18] | [19] | [20]
inactive: all other assays above

C[N+](C)(C)CCOC(=O)C(O)(c1ccccc1)c1ccccc1
not listed: [14] | [20]
inactive: all other assays above

O=C(NC(=O)c1c(F)cccc1F)Nc1cc(Cl)c(F)c(Cl)c1F
not listed: [15] | [16] | [19]
inactive: all other assays above

N#Cc1ccc(N(CC(N)=O)CC(F)(F)F)cc1C(F)(F)F
not listed: [20]
inactive: all other assays above

COC(=O)C(c1ccccc1)C1CCCCN1 (configuration not stated)
active: [14] 26.6 µM
not listed: [13]
inactive: all other assays above

O=C1C(Cl)C(CCl)CN1c1cccc(C(F)(F)F)c1 (configuration not stated)
not listed: [18] | [19] | [20]
inactive: all other assays above

CC(Cl)C(C)Cl (configuration not stated)
not listed: [19]
inactive: all other assays above

C=C1C[C@@H]2[C@H](CC[C@]3(C)C(=O)CC[C@@H]23)[C@@]2(C)C=CC(=O)C=C12
active: [2] 29.8 µM
not listed: [16] | [18] | [19]
inactive: all other assays above

CC(C)NCC(O)c1ccc(N)c(C#N)c1 (configuration not stated)
active: [12] 18.3 µM | [13] 7.56 µM | [17] 0.0047 µM
not listed: [16] | [18] | [19]
inactive: all other assays above

CNC(C)Cc1ccccc1OC (configuration not stated)
active: [13] 0.848 µM
not listed: [12]
inactive: all other assays above

CCCCCCCCP(=O)(O)O
not listed: [11]
inactive: all other assays above

CC[N+]1(C)CCCC(OC(=O)C(O)(c2ccccc2)c2ccccc2)C1 (configuration not stated)
not listed: [12] | [14]
inactive: all other assays above

Nc1ccccc1-c1ccccc1
not listed: [11] | [18]
inactive: all other assays above

ClCc1ccc(Cl)cc1Cl
not listed: [11]
inactive: all other assays above

COC(=O)C1(O)c2ccccc2-c2ccccc21
not listed: [12]
inactive: all other assays above
